# Several values for one entry are separate records, joined by “and”; a condition that tells them apart may be missing. Identical values can stand only once. Inconclusive results are not listed. Values without a mark were called inactive. Activity calls are given as the source filed them. Calls follow the shape of the dose curve; as a rule, active = well fitted cell-killing curve with a large enough effect; inconclusive = small, poorly fitted or top-dose-only effect, or effect the other way; inactive = no such curve, though single readings can be large or run the other way.
# Assay: Viability qHTS for spleen associated tyrosine kinase inhibitor (SYKi) drug resistant MV4-11 cells (AID 1963824); also: nearly all actives have a fitted effect of over 35% in size
# Details: SYKi-resistant MV4-11 viability, CellTiter-Glo, 72 h; series mostly up to 45 µM; viability, % of control: at the top concentration
# Text: Department of Medicine, Hematology/Oncology
# University Hospital Frankfurt, Germany.
# Trials have shown promising clinical activity of the selective SYK inhibitor entospletinib in patients with high expressing HOXA9/MEIS1 acute leukemias. As the development of resistance mechanisms is a common problem in the use of targeted drugs, we performed a chemical library screen to identify drug sensitivities in SYK inhibitor resistant AML cells. […] Glucocorticoids are potent immunosuppressants which work in part by inhibiting the transcription of cytokine genes.
# Described herein is a viability screen to look for activity in the SYK inhibitor drug resistant cell line against four NCATS compound libraries (MIPE 5.0, NPC, NPACT, and Kinase) totaling 11372 compounds. Active hits were reacquired for confirmation and further secondary assay testing.
# SEQUENCE No. (e.g., 1, 2, 3, etc.); […] (e.g., Cells, Incubation, Reagent, etc.); VALUE; DESCRIPTION.
# 1; Media; 2uL; white, solid-bottom Corning assay plate.
# 2; Compounds; 23nL; Echo acoustic dispenser.
# 3; Cell; 5uL; 500 cells per well.
# 4: Incubation; 72hr; 37 C, 5% CO2, 95% humidity.
# 5; Reagent; 3uL; CellTiter-Glo reagent (Promega).
# 6; Incubation; 10min; room temperature.
# 7; Detection; Luminescence; ViewLux plate reader (PerkinElmer).
# NOTES (numbers refer to Sequence numbers above
# 1. Quantitative high-throughput screening (qHTS) of small molecule compounds was conducted on drug resistant SYKi MV4-11 cell line.
# 2. Twenty-three nanoliter of small molecule compounds were added to each assay plates using the Echo acoustic dispenser (Beckman Coulter).
# 3. Cells were seeded into the assay plates at a final density of 500 cells in 5uL of media per well using the Multidrop Combi dispenser.
# 4. Plates were covered with stainless steel gasketed lids and incubated for 72 hours at standard cell culture conditions.
# 5. Viability was assessed by adding 3uL of CellTiter-Glo detection reagent (Promega).
# 6. Plates were covered with gasket lids and incubated for 10 minutes at room temperature.
# 7. Luminescence was measured on a ViewLux plate reader (PerkinElmer).
# Potency is read from the fitted curve at half-maximal effect.
Compound,"viability, % of control",Potency
Nc1nc(N)c(-c2ccccc2)s1,93.8%,
C=CC(=O)Nc1cccc(Nc2nc(Nc3ccc(N4CCN(C(C)=O)CC4)cc3OC)ncc2C(F)(F)F)c1,,1.84 µM (active) and 1.86 µM (active)
Nc1ncnc2c1c(-c1cccc(OCc3ccccc3)c1)cn2C1CC(CN2CCCC2)C1 (stereo not given),,1.3 µM (active)
CC1(C)CC[C@]2(C(=O)O[C@@H]3O[C@H](CO)[C@@H](O)[C@H](O)[C@H]3O)CC[C@]3(C)C(=CCC4[C@@]5(C)CC[C@H](O[C@@H]6O[C@H](C(=O)O)[C@@H](O[C@@H]7O[C@H](CO)[C@@H](O)[C@H](O)[C@H]7O)[C@H](O)[C@H]6O[C@@H]6O[C@H](CO)[C@@H](O)[C@H](O)[C@H]6O)C(C)(C)C5CC[C@]43C)C2C1 (stereo not given in full),104% [at 9.25 µM],
C=C1c2cccc(O)c2C(O)=C2C(=O)[C@]3(O)C(O)=C(C(N)=O)C(=O)[C@@H](N(C)C)[C@@H]3[C@@H](O)[C@H]12,76.6%,
CCC(C)n1ncn(-c2ccc(N3CCN(c4ccc(OC[C@H]5CO[C@](Cn6cncn6)(c6ccc(Cl)cc6Cl)O5)cc4)CC3)cc2)c1=O (stereo not given in full),,1.59 µM (active)
CN(C[C@@H]1COCCO1)S(=O)(=O)Nc1ccc2ccc3ncc(-c4cnn(C)c4)cc3c(=O)c2c1,,0.461 µM (active)
COc1ccc(N2CCN(C(=O)c3cc4c(s3)-c3ccccc3S(=O)(=O)C4)CC2)cc1,72.4%,
O=c1oc2c(C3OCCCO3)c(O)ccc2c2c1CNCC2,,11.8 µM (active)
O=C(NCCc1c[nH]c2ccccc12)c1cccnc1,67.5%,
CC(C)c1cc2c(N3CCN(C4=NCC(C)(C)S4)CC3)ncnc2s1,,5.8 µM (active)
Fc1ccc(C(c2ccc(F)cc2)N2CCN(C/C=C/c3ccccc3)CC2)cc1,,21.1 µM (active)
CCCCc1ccc(NS(=O)(=O)c2ccc(C)c(C(=O)N3CCN(c4cccc(C)c4C)CC3)c2)cc1,,42.8 µM (active)
COC1(c2sc3c(N4CCOCC4)nc(-c4cnc(N)nc4)nc3c2C)COC1,,0.411 µM (active)
CO[C@H]1/C=C/C=C/C=C/C[C@H](OC(=O)[C@@H](C)NC(=O)C2CCCCC2)[C@H](C)[C@@H](O)/C(C)=C/CCc2cc(O)cc(c2)NC(=O)C1,,0.109 µM (active)
Nc1ncn([C@@H]2O[C@H](CO)[C@@H](O)[C@H]2O)c(=O)n1,,1.66 µM (active)
COC(=O)c1cc(Cl)ccc1OC,94.3%,
Cc1ccc(O)cc1,85.5%,
O=C(Nc1nc2cccc(-c3ccc(CN4CCS(=O)(=O)CC4)cc3)n2n1)C1CC1,,2.91 µM (active) and 7.42 µM (active)
CC1(CCOC2OC(CO)C(O)C(O)C2O)CCC23OC2(C1)C(O)CC1C(C)(C(=O)O)CCCC13C (stereo not given),67.3% [at 17.3 µM],

Compound,"viability, % of control",Potency
CCN(CC)CCNC(C(=O)OCCC(C)C)c1ccccc1 (stereo not given),90.8%,
COc1ccc(S(=O)(=O)N2CCc3cccc(-c4ccncc4)c32)cc1,,0.833 µM (active)
CO[C@@H]1[C@@H](OC(N)=O)[C@@H](O)[C@H](Oc2ccc3c(O)c(NC(=O)c4ccc(O)c(CC=C(C)C)c4)c(=O)oc3c2C)OC1(C)C,70.2%,
Cc1cc2cc3c(C)cc(=O)oc3c(C)c2o1,,inactive
NS(=O)(=O)c1cc2c(cc1Cl)NC=NS2(=O)=O,,inactive
COCCNCc1ccc(-c2cc3nccc(Oc4ccc(NC(=S)NC(=O)Cc5ccc(F)cc5)cc4F)c3s2)nc1,,0.0259 µM (active)
Cc1cccc(C)c1NC(=O)c1ccc(N)cc1,91.2%,
CN1CCCN(C(=O)c2cccc(-c3ccc(/C=C4/C(=O)Nc5ccc(Cl)cc54)o3)c2)CC1,,0.662 µM (active)
CC1(C)CC(NC(=O)C(=O)Nc2ccc(Br)cc2)CC(C)(C)N1,,2.59 µM (active)
COc1ccc2c(c1)CC[C@@H]1[C@@H]2CC[C@]2(C)[C@@H](NCCCCCCN3C(=O)C=CC3=O)CC[C@@H]12,,5.25 µM (active)
COc1ncnc(NS(=O)(=O)c2ccc(N)cc2)c1OC,,inactive
COc1cc(CCC2=NN=C(NC(=O)c3ccc(N4C[C@@H](C)N[C@@H](C)C4)cc3)C2)cc(OC)c1,,1.46 µM (active)
COc1cc(-c2cccc(O)c2)cc2c1OCO2,78.7%,
OCC1=CC[C@@H]2C=CO[C@@H](O[C@@H]3O[C@H](CO)[C@@H](O)[C@H](O)[C@H]3O)[C@H]12,70%,
CC(O)C(=O)O (stereo not given),86.2%,
CCN(Cc1cccnc1)C(=O)CN(c1ccc(OC)nc1)S(=O)(=O)c1ccccc1C,87.6%,
CCCN(CCC)C(=O)C(CCC(=O)OCCCN1CCN(CCOC(=O)Cc2c(C)n(C(=O)c3ccc(Cl)cc3)c3ccc(OC)cc23)CC1)NC(=O)c1ccccc1 (stereo not given),,20.6 µM (active)
C=C1C(=O)O[C@@H]2C=C(COC(C)=O)CC/C=C(\CO)CC[C@@H]12,,14.3 µM (active)
O=C(/C=C/c1nc2ccccc2[nH]1)c1c(-c2ccccc2)c2cc(Cl)ccc2[nH]c1=O,,0.291 µM (active)
Cc1cc(-c2cc(O)ccc2Cl)cc2nnc(Nc3ccc(OCCN4CCCC4)cc3)nc12,,1.84 µM (active)

# Source: PubChem BioAssay (NCATS)
